{"source": "PubChem BioAssay", "key": {"[1]": {"experiment": "reducers of endogenous Her2 protein level, primary screen, SKBR3 breast tumor cells, AlphaScreen, ATP viability (AID 461;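 active means Her2 level under about 52% in both replicate screens, with viability over 70% of control, limit read from the data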)", "settings": "18-24 h, measured here: SKBR3 viability, ATP luminescence, at 10 µM"}, "[2]": {"molecular_target": "Receptor tyrosine-protein kinase erbB-2 (Homo sapiens) (UniProt P04626)", "sequence (P04626 whole entry, looked up)": "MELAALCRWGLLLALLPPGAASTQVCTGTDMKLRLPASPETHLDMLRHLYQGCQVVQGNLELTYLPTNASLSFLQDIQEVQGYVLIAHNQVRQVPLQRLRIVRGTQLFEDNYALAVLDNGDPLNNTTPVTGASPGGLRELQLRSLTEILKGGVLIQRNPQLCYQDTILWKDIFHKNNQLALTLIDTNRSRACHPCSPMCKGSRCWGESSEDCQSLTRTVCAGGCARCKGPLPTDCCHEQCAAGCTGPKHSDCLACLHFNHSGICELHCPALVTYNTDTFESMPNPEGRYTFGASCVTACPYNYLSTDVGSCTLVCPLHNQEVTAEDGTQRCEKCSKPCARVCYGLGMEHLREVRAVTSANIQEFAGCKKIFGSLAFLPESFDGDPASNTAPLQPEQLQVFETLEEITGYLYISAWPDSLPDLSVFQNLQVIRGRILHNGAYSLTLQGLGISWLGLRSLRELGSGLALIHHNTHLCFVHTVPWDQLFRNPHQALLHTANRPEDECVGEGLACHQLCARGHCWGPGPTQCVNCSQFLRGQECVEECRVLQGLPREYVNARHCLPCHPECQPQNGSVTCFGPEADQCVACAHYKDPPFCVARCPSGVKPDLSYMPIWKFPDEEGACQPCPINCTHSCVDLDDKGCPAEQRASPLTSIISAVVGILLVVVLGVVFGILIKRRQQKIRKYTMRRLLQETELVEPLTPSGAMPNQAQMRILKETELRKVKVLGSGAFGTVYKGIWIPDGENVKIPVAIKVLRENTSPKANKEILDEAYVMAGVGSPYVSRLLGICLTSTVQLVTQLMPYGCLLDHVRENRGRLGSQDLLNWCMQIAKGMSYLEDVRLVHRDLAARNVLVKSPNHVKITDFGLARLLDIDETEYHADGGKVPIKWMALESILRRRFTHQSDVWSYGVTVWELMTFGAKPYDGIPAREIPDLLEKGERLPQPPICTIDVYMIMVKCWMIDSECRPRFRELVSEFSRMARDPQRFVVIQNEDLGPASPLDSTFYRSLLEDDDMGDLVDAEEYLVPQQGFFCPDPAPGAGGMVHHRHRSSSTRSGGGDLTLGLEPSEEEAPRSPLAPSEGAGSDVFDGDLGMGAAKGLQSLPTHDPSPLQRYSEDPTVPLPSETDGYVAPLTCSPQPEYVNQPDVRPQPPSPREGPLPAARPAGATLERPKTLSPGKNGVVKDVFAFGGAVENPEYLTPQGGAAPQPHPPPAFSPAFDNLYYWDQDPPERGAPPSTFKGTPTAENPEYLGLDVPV", "experiment": "reducers of endogenous Her2 protein level, primary screen, SKBR3 breast tumor cells, AlphaScreen, ATP viability (AID 461);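 on viability: percent of carrier control wells set as 100% viability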", "settings": "18-24 h, at 10 µM, stronger effect = lower value"}, "[3]": {"experiment": "SK-BR-3 cell growth inhibitors, pilot screen, 24 h, human (AID 572;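 active means viability at or below 10% of carrier control in both of two separate runs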;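 on all read-outs here: compound exposure lasted between 18 and 24 h rather than exactly 24 h; 100% = carrier-treated control wells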)", "settings": "SK-BR-3 viability, CellTiter-Glo luminescence, at 10 µM, stronger effect = lower value"}, "[4]": {"experiment": "HUVEC growth inhibition – cell-based, human, primary screen (AID 575;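 active means viability at or below 30% in both replicate assays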;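 on all read-outs here: 100% = median of untreated cell wells with 0.1% DMSO on each plate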)", "settings": "HUVEC proliferation, CellTiter-Glo luminescence, 72 h; at 10 µM; stronger effect = lower value"}, "[5]": {"experiment": "growth inhibitors of H69AR lung tumor, primary screen, human, duplicate replicates (AID 580;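 active means viability at or under a set limit in both replicates, limit being median viability minus 3 SD, cut at about 48% in these data, passing the limit was not always enough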;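 on all read-outs here: 100% = mean luminescence of untreated wells and 0% = no signal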)", "settings": "H69AR lung tumor cells viability, ATP luminescence, 72 h; at 10 µM; stronger effect = lower value"}, "[6]": {"experiment": "reversal of MRP1-mediated doxorubicin resistance, pilot screen, H69AR cells, doxorubicin co-treatment (AID 601;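 active means viability loss from added drug above about 55%, and viability with drug at most 40%, in both replicates, limit read from the data, passing the limit was not always enough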)", "settings": "CellTiter-Glo, 72 h, at 10 µM; for differential viability (reversal): stronger effect = higher value"}, "[7]": {"experiment": "384-well plate pilot, post-Golgi transport modulator project, inhibition of yeast transport mutant growth (AID 636; in the data active means inhibition above about 31%)", "settings": "absorbance 615 nm, about 18 h, stronger effect = higher value"}, "[8]": {"experiment": "growth suppression of yeast trafficking mutant, preliminary HTS, modulators of trafficking downstream of Golgi apparatus project, 1536-format plate, OD 615 nm (AID 637)", "settings": "yeast transport mutant growth, absorbance 615 nm, 18 h; stronger effect = higher value"}, "[9]": {"experiment": "OD615 S. cerevisiae growth inhibition, permissive medium, pilot counter-assay, permissive growth control for S. cerevisiae lifespan shortening project (AID 705;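 active means growth inhibition above 25% in both replicates, a cutoff set 3 SD above the mean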)", "settings": "OD615, 24 h, at 10 µM, stronger effect = higher value"}, "[10]": {"experiment": "Restrictive medium S. cerevisiae growth inhibition, OD615, pilot screen of yeast lifespan reduction project, restrictive growth control (AID 706;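 active means growth inhibition above a set limit, 3 SD over mean compound inhibition, in both replicates, cut at about 43% in these data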;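 further: modified DeaD lifespan yeast strain shifted to restrictive glucose medium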)", "settings": "OD615, 48 h, at 10 µM, stronger effect = higher value"}, "[11]": {"experiment": "viability gain of MRP-1-high H69AR cells under doxorubicin, pilot screen, MRP-1 activator project, CellTiter-Glo, duplicate (AID 807;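 active means viability increase at or above a cutoff of the median across tested compounds plus 3 SD, cut at about 8.5% in these data, passing the limit was not always enough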;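 further: compound pretreatment 18-22 h then 72 h combined with doxorubicin; 0% = doxorubicin alone and 100% = vehicle without doxorubicin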)", "settings": "H69AR viability with doxorubicin, CellTiter-Glo luminescence; at 10 µM; stronger effect = higher value"}, "[12]": {"experiment": "growth suppression of beta-catenin knockout HCT116, pilot screen, human colon tumor cells (AID 823;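 active means cell viability at or below a set limit in both duplicate runs, the limit being the all-compound median minus 4 SD, cut at about 23% in these data, passing the limit was not always enough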;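 further: 0% = wells killed by 20 µM Hyamine and 100% = untreated DMSO cell wells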)", "settings": "CellTiter-Glo, 60 h, at 10 µM, stronger effect = lower value"}, "[13]": {"experiment": "growth suppression of PTEN-deleted HCT116, pilot screen, cell-based, HCT116 clonal line, CellTiter-Glo (AID 824;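 active means viability at or below 27.92% in each of two runs, the all-compound median minus 4 SD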;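 further: 0% = 20 µM Hyamine control and 100% = vehicle cell control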)", "settings": "60 h, at 10 µM, stronger effect = lower value"}, "[14]": {"experiment": "inhibitors of the yeast RAM network, pilot screen, dse1pr::URA3 reporter, 5-FOA selection (AID 869;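 active means inhibition over a set limit, the all-compound mean plus 3 SD, in both replicate runs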;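 further: 0% = DMSO wells with no growth and 100% = 10 µM 1-NA-PP1 with full growth; RAM network block rescues cells from 5-FOA so hits raise OD615 growth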)", "settings": "S. cerevisiae dse1pr::URA3 5-FOA growth, OD615, 2 d; at 10 µM; stronger effect = higher value; strain carries analog-sensitive mutant Cbk1 kinase"}, "[15]": {"experiment": "RAM signaling pathway blockade in yeast – S. cerevisiae, Pdr1DBD-CYC8 efflux-inhibited sensitized strain, primary screen (AID 1298;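 active means RAM network inhibition above 8.4% in each of two replicates, 3 SD over the compound average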;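 further: 0% = DMSO untreated cells without growth and 100% = 10 µM 1-NA-PP1 full growth; higher means more yeast growth rescued from 5-FOA killing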)", "settings": "S. cerevisiae cbk1-as DSE1-URA3 strain, 5-FOA growth OD615, 2 d; at 50 µM; stronger effect = higher value"}, "[16]": {"settings": "H69AR cells + 2 uM doxorubicin, measured here: viability with 2 uM doxorubicin, stronger effect = lower value"}, "[17]": {"settings": "H69AR cells, compound alone cytotoxicity"}}, "note": "Inconclusive results are not listed. Calls of active or inactive are those of the source. Unless noted, no stated cut-off is given here; in the data, active means inhibition above about 30%; inactive means the rest."}
{"smiles": "O=C(C1COc2ccccc2O1)N1CCCC1", "note": "(stereo not drawn)", "values": [{"measurement": "viability", "setting": "[1]", "result": 80, "unit": "%"}, {"measurement": "Her2 level", "setting": "[2]", "result": "112% (inactive)"}, {"measurement": "viability", "setting": "[3]", "result": "80% (inactive)"}, {"measurement": "viability", "setting": "[4]", "result": "86.8% (inactive)"}, {"measurement": "viability", "setting": "[5]", "result": "94.8% (inactive)"}, {"measurement": "differential viability (reversal)", "setting": "[6]; H69AR cells + 2 uM doxorubicin", "result": "1.71% (inactive)"}, {"measurement": "viability", "setting": "[6]; [16]", "result": 93.1, "unit": "%"}, {"measurement": "viability", "setting": "[6]; [17]", "result": 94.8, "unit": "%"}, {"measurement": "inhibition", "setting": "[7]", "result": "-1.41% (inactive)"}, {"measurement": "inhibition", "setting": "[8]", "result": "-10.2% (inactive)"}, {"measurement": "growth inhibition", "setting": "[9]", "result": "-16.3% (inactive)"}, {"measurement": "growth inhibition", "setting": "[10]", "result": "-10.1% (inactive)"}, {"measurement": "viability increase", "setting": "[11]", "result": "-0.88% (inactive)"}, {"measurement": "viability", "setting": "[12]", "result": "105% (inactive)"}, {"measurement": "viability", "setting": "[13]", "result": "96.9% (inactive)"}, {"measurement": "inhibition", "setting": "[14]", "result": "2.62% (inactive)"}, {"measurement": "RAM network inhibition", "setting": "[15]", "result": "-0.78% (inactive)"}]}
{"smiles": "CCOCCOc1nc2c(c(=O)n(C)c(=O)n2C)n1Cc1ccc(C)cc1", "values": [{"measurement": "viability", "setting": "[1]", "result": 83, "unit": "%"}, {"measurement": "Her2 level", "setting": "[2]", "result": "113% (inactive)"}, {"measurement": "viability", "setting": "[3]", "result": "83% (inactive)"}, {"measurement": "viability", "setting": "[4]", "result": "94.5% (inactive)"}, {"measurement": "viability", "setting": "[5]", "result": "90.8% (inactive)"}, {"measurement": "differential viability (reversal)", "setting": "[6]; H69AR cells + 2 uM doxorubicin", "result": "-4.61% (inactive)"}, {"measurement": "viability", "setting": "[6]; [16]", "result": 95.4, "unit": "%"}, {"measurement": "viability", "setting": "[6]; [17]", "result": 90.8, "unit": "%"}, {"measurement": "inhibition", "setting": "[7]", "result": "0.27% (inactive)"}, {"measurement": "inhibition", "setting": "[8]", "result": "4.33% (inactive)"}, {"measurement": "growth inhibition", "setting": "[9]", "result": "3.97% (inactive)"}, {"measurement": "growth inhibition", "setting": "[10]", "result": "-4.73% (inactive)"}, {"measurement": "viability increase", "setting": "[11]", "result": "0.37% (inactive)"}, {"measurement": "viability", "setting": "[12]", "result": "82.3% (inactive)"}, {"measurement": "viability", "setting": "[13]", "result": "79% (inactive)"}, {"measurement": "inhibition", "setting": "[14]", "result": "2.64% (inactive)"}, {"measurement": "RAM network inhibition", "setting": "[15]", "result": "2.08% (inactive)"}]}
{"smiles": "Clc1ccc(Nc2ncnc3c2cnn3-c2ccccc2)cc1", "values": [{"measurement": "viability", "setting": "[1]", "result": 116, "unit": "%"}, {"measurement": "Her2 level", "setting": "[2]", "result": "90.5% (inactive)"}, {"measurement": "viability", "setting": "[3]", "result": "116% (inactive)"}, {"measurement": "viability", "setting": "[4]", "result": "86% (inactive)"}, {"measurement": "viability", "setting": "[5]", "result": "78.7% (inactive)"}, {"measurement": "differential viability (reversal)", "setting": "[6]; H69AR cells + 2 uM doxorubicin", "result": "7.29% (inactive)"}, {"measurement": "viability", "setting": "[6]; [16]", "result": 71.4, "unit": "%"}, {"measurement": "viability", "setting": "[6]; [17]", "result": 78.7, "unit": "%"}, {"measurement": "inhibition", "setting": "[7]", "result": "-4% (inactive)"}, {"measurement": "inhibition", "setting": "[8]", "result": "0% (inactive)"}, {"measurement": "growth inhibition", "setting": "[9]", "result": "-10.8% (inactive)"}, {"measurement": "growth inhibition", "setting": "[10]", "result": "-13.1% (inactive)"}, {"measurement": "viability increase", "setting": "[11]", "result": "-2.81% (inactive)"}, {"measurement": "viability", "setting": "[12]", "result": "81.7% (inactive)"}, {"measurement": "viability", "setting": "[13]", "result": "74.8% (inactive)"}, {"measurement": "inhibition", "setting": "[14]", "result": "0.855% (inactive)"}, {"measurement": "RAM network inhibition", "setting": "[15]", "result": "-0.47% (inactive)"}]}
{"smiles": "CC(C)(C)SCCNC(=O)COc1ccccc1", "values": [{"measurement": "viability", "setting": "[1]", "result": 112, "unit": "%"}, {"measurement": "Her2 level", "setting": "[2]", "result": "88.5% (inactive)"}, {"measurement": "viability", "setting": "[3]", "result": "112% (inactive)"}, {"measurement": "viability", "setting": "[4]", "result": "88.4% (inactive)"}, {"measurement": "viability", "setting": "[5]", "result": "96.8% (inactive)"}, {"measurement": "differential viability (reversal)", "setting": "[6]; H69AR cells + 2 uM doxorubicin", "result": "11.8% (inactive)"}, {"measurement": "viability", "setting": "[6]; [16]", "result": 85, "unit": "%"}, {"measurement": "viability", "setting": "[6]; [17]", "result": 96.8, "unit": "%"}, {"measurement": "inhibition", "setting": "[7]", "result": "-6.22% (inactive)"}, {"measurement": "inhibition", "setting": "[8]", "result": "4% (inactive)"}, {"measurement": "growth inhibition", "setting": "[9]", "result": "-2.07% (inactive)"}, {"measurement": "growth inhibition", "setting": "[10]", "result": "4.92% (inactive)"}, {"measurement": "viability increase", "setting": "[11]", "result": "0.03% (inactive)"}, {"measurement": "viability", "setting": "[12]", "result": "95.7% (inactive)"}, {"measurement": "viability", "setting": "[13]", "result": "96.6% (inactive)"}, {"measurement": "inhibition", "setting": "[14]", "result": "1.81% (inactive)"}, {"measurement": "RAM network inhibition", "setting": "[15]", "result": "2.63% (inactive)"}]}
